# Laboratory results published in PubChem BioAssay (NCI).
# Compounds without any hit were thinned out: in the full panel of roughly 83,000, 20% have a hit.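 Single-dose data. Exposure time 48 hours. Values below 10 considered active.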 A number with no mark means an inactive call. The source made the active and inactive calls.
# How the values were obtained:
# Test in all cases: NCI-60 one-dose screen, 48 h (100 = growth as untreated, 0 = no growth, -100 = all killed)
# Conditions in all cases: 10 µM unless noted
# SK-MEL-2 melanoma = test system: SK-MEL-2 melanoma
# EKVX NSCLC = test system: EKVX NSCLC
# SN12C renal = test system: SN12C renal
# UO-31 renal = test system: UO-31 renal
# TK-10 renal = test system: TK-10 renal
# ACHN renal = test system: ACHN renal
# CAKI-1 renal = test system: CAKI-1 renal
# A498 renal = test system: A498 renal
# CCRF-CEM leukemia = test system: CCRF-CEM leukemia
# MOLT-4 leukemia = test system: MOLT-4 leukemia
# SR leukemia = test system: SR leukemia
# RPMI-8226 leukemia = test system: RPMI-8226 leukemia
# OVCAR-8 ovarian = test system: OVCAR-8 ovarian
# OVCAR-5 ovarian = test system: OVCAR-5 ovarian
# SK-OV-3 ovarian = test system: SK-OV-3 ovarian
# IGROV1 ovarian = test system: IGROV1 ovarian
# OVCAR-3 ovarian = test system: OVCAR-3 ovarian
# HS 578T breast = test system: HS 578T breast
# NCI/ADR-RES ovarian = test system: NCI/ADR-RES ovarian
# OVCAR-4 ovarian = test system: OVCAR-4 ovarian
SMILES,growth (SK-MEL-2 melanoma),growth (EKVX NSCLC),growth (SN12C renal),growth (UO-31 renal),growth (TK-10 renal),growth (ACHN renal),growth (CAKI-1 renal),growth (A498 renal) [%],growth (CCRF-CEM leukemia),growth (MOLT-4 leukemia),growth (SR leukemia),growth (RPMI-8226 leukemia),growth (OVCAR-8 ovarian),growth (OVCAR-5 ovarian),growth (SK-OV-3 ovarian),growth (IGROV1 ovarian),growth (OVCAR-3 ovarian),growth (HS 578T breast),growth (NCI/ADR-RES ovarian),growth (OVCAR-4 ovarian) [%]
COc1ccc(C2=NN3C(C2)c2cc(Br)ccc2OC3c2ccncc2)cc1 (centres undefined),97.5%,83.6%,83.3%,44.6%,98.6%,80.7%,45.2%,95.6,70%,68.5%,64.2%,77.8%,82.6%,88.4%,70.6%,48.9%,80.1%,89.4%,82%,–
Cc1cccc(C)c1NC(=O)Nc1ccccc1,29%,121%,88.6%,80.7%,96.7%,4.67% (active),54.3%,109,83.1%,81.7%,68.6%,96.1%,85.1%,72.2%,102%,71%,115%,128%,97.1%,–
C#Cc1cccc(Nc2nc(Cl)nc3cc(NC(=O)CCl)ccc23)c1,-75.9% (active),-76.5% (active),-70.7% (active),-96% (active),-96.3% (active),-98% (active),-96.9% (active),59.6,-17.4% (active),-24.9% (active),-39.7% (active),-47.6% (active),-23.9% (active),-92% (active),-18.9% (active),-59.8% (active),-88.1% (active),-14% (active),-14.4% (active),–
COc1ccc(S(=O)(=O)N(C)c2oc(-c3ccc(Cl)cc3)nc2C#N)cc1,85%,86.8%,88.4%,72.2%,94.3%,101%,75.6%,63.8,72.2%,59.4%,29.3%,69.7%,96%,94.6%,91.2%,77.7%,82.2%,64.9%,58.6%,–
COC(=O)c1nc(-c2ccccc2)oc1S(=O)(=O)N1CCN(c2ccc(OC)cc2)CC1,106%,88.2%,85.4%,66.1%,68.1%,66.4%,79.3%,121,-11.9% (active),25.1%,-1.38% (active),37.3%,83.8%,88.7%,104%,71.7%,45.4%,89.2%,104%,–
CC(C)c1nc(N(C)S(C)(=O)=O)nc(-c2ccc(F)cc2)c1/C=C/C(=O)C[C@@H](O)CC(=O)O,81.1%,107%,110%,93.1%,88.4%,108%,98.5%,106,102%,107%,105%,107%,94.2%,106%,–,105%,111%,102%,107%,–
COc1ccc(NC(=O)c2ccc(Cl)cc2Cl)cc1,106%,89.1%,101%,96.5%,88.3%,117%,95.7%,72.6,106%,107%,98.2%,101%,98.6%,101%,106%,106%,106%,96.8%,97.5%,–
COc1cc(/C=C/C(=O)c2ccc(-n3cc(CN4CCN(c5cc6c(cc5F)c(=O)c(C(=O)O)cn6C5CC5)CC4)nn3)cc2)cc(OC)c1OC,102%,80.8%,58.8%,65.4%,97.8%,93.4%,68.7%,34.9,34.6%,80.4%,21.3%,6.02% (active),80.7%,92.7%,79%,79.4%,84.9%,71.2%,85.6%,–
CN1CCN(Cn2nc(-c3cc(Cl)cc(Cl)c3Cl)oc2=S)CC1,95.3%,102%,93.9%,138%,110%,98.1%,59.5%,95,272%,122%,70.4%,160%,96%,93.6%,100%,97.8%,99.2%,91.2%,99%,–
Cn1ncc(CC(=O)O)c1-n1nnc2cc(Cl)ccc2c1=O,99.3%,86%,92.5%,81.1%,90.7%,94.3%,87.8%,134,98.1%,100%,87.6%,106%,99.6%,98.1%,111%,103%,114%,91.5%,101%,–
C#C[C@]1(O)CC[C@H]2[C@@H]3CC=C4c5sc(-c6cccc(C)c6)nc5CC[C@]4(C)[C@H]3CC[C@@]21C,86.9%,68%,71.3%,34.1%,110%,63.7%,27.2%,94.9,49.6%,44.2%,38.6%,–,89.9%,73.8%,88.9%,68.8%,89.2%,40.8%,80.9%,81.2
COC(=O)c1c(C)nc(C)c2c1C(=O)C(Br)=C(NCCN1CCOCC1)C2=O,99.4%,100%,89.5%,86.5%,108%,97.9%,91.4%,92.4,97.3%,99.3%,107%,93.7%,81.9%,118%,138%,96.2%,13.2%,110%,103%,–
COc1ccc2c(c1)C(c1c[nH]c3ccccc13)(c1c[nH]c3ccccc13)CCO2,43.6%,35%,50.6%,26.1%,59.7%,45%,44%,82.9,36.7%,8.7% (active),55.9%,–,61.2%,76.6%,23.9%,48%,57.4%,55.5%,54.1%,26
O=C1CCC(C(=O)N/N=C/c2ccc([N+](=O)[O-])cc2)N1 (centres undefined),102%,102%,103%,83.4%,93%,101%,93%,106,97%,102%,113%,–,101%,105%,105%,100%,105%,98.8%,103%,104
COC1CC(O)C2=C(CC3C(/C(C)=C\CC=C(C)C)CCC3(C)O2)C1=O (centres undefined),96.9%,105%,107%,89.6%,92.4%,111%,107%,103,88.1%,92.2%,86.4%,–,99.9%,114%,107%,110%,109%,98.6%,103%,113
